Results as given in PubChem BioAssay AID488849 (National Center for Advancing Translational Sciences (NCATS), 2010).
Where “and” joins values, the source holds several entries; their conditions need not be identical. Equal values may be shown once. Records with an inconclusive call do not appear. Calls of active or inactive are those of the source. Calls come from the whole dose curve; as a rule, active = well fitted activation curve with a large enough effect; inconclusive = small, poorly fitted or top-dose-only effect; inactive = flat fitted curve, though single readings scatter.

Each compound was assayed against Lysosomal acid glucosylceramidase (Homo sapiens) (UniProt P04062) (assay: qHTS Assay for Inhibitors and Activators of N370S glucocerebrosidase as a Potential Chaperone Treatment of Gaucher Disease: Activity in Non-Mutant Spleen Confirmation for Probe SAR). Settings: human spleen homogenate, 4-MU-beta-glucoside fluorescence; series mostly up to 57.5 µM; activity change, negative = inhibition: at the top concentration.
Sequence of Lysosomal acid glucosylceramidase (Homo sapiens) (P04062 whole entry, looked up): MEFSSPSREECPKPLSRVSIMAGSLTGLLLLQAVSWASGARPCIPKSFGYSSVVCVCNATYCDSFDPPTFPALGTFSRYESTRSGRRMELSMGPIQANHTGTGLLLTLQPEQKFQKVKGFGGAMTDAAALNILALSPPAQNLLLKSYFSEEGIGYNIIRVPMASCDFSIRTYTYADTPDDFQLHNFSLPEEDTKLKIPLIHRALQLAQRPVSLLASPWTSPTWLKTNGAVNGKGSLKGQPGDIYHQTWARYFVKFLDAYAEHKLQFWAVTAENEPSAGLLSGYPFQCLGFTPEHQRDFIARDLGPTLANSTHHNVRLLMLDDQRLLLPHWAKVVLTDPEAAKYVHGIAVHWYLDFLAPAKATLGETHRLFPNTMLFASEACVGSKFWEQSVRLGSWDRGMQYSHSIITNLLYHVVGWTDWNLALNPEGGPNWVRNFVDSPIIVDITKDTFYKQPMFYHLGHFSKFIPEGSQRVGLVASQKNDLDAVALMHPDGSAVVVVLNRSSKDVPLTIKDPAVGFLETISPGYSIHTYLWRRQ
Description: NIH Chemical Genomics Center [NCGC] NIH Molecular Libraries Probe Production Centers Network [MLPCN] MLPCN Grant: MH086442-01 Assay Submitter (PI): Wei Zheng Glucocerebrosidase (GC) catalyzes the hydrolysis of beta-glucocerebroside to glucose and ceramide in lysosomes. Mutations in the glucocerebrosidase gene result in Gaucher disease, an autosomal recessive lysosomal storage disorder. Many of the mutations encountered in patients with Gaucher disease are missense alterations that may cause misfolding, decreased stability and/or mistrafficking of this lysosomal protein. […] These inhibitors include iminosugar analogs and three non-iminosugar inhibitors identified from a previous HTS of 62,000 compounds with the wild type recombinant enzyme. However, the enhancement of enzyme activity by the chaperone action of an enzyme inhibitor must be balanced against the direct inhibition of the enzyme. An enzyme activator could also function as a chaperone by binding to the enzyme and helping to correct its misfolding and mistrafficking. While activators for GC have not yet been identified, they may have better therapeutic potential than inhibitors. Therefore the discovery and development of chemical activators may provide a new strategy for the chaperone therapy. We have optimized a new assay using N370S mutant GC derived from the spleen of a Gaucher patient. […] In addition, the MLPCN compound library has expanded, which increases the chance of finding new and better probes. This confirmation assay tests for compound activity in spleen homogenate containing wildtype enzyme.
NCGC Assay Protocol Summary: This is a fluorogenic enzyme assay with 4-methylumbelliferyl-beta-D-glucopyranoside as the substrate and wildtype glucocerebrosidase from human spleen homogenate as the enzyme preparation. Upon the hydrolysis of this fluorogenic substrate, the resulting product, […] which can be detected by a standard fluorescence plate reader. Data were normalized to the controls for basal activity (without enzyme) and 100% activity (with enzyme). The AC50 values were determined from concentration-response data modeled with the standard Hill equation. Assay buffer: 50 mM citric acid (titrated with potassium phosphate to pH 5.0), 100 mM potassium chloride, 10 mM sodium chloride, 1 mM magnesium chloride, 0.01% Tween-20. 1536-well assay protocol: (1) Add 2 ul/well of spleen homogenate (27 ug final) (2) Add 23 nL compounds in DMSO solution. The final titration was 0.5 nM to 58 uM. (3) Add 2 ul of substrate (1 mM final) (4) Incubate at 37C for 40 min. (5) Add 2 ul stop solution (1M NaOH and 1M Glycine mixture, pH 10) (6) Detect the assay plate in a ViewLux plate reader (PerkinElmer) with Ex=365 nm and Em=440nm. Keywords: Glucocerebrosidase, beta-glucosidase, Gaucher Disease, pharmacological chaperone, chaperone therapy, high throughput screening, glucocerebrosidase inhibitor, MLSMR, MLSCN, NIH Roadmap, qHTS and NCGC
In the case of `Cc1cc(C)n2ncc(C(=O)Nc3ccc4c(c3)OCCO4)c2n1`, the Potency is reported as 13 µM (active).
In the case of `COc1ccc(NC(=O)c2cnn3c(C)cc(C)nc23)cc1`, the Potency is reported as 20.6 µM (active).
For `Cc1ccc(NC(=O)c2cnn3c(C)cc(C)nc23)c(C)c1`, the Potency was 8.19 µM (active).
`Cc1cc(C)n2ncc(C(=O)Nc3cccc(C#N)c3)c2n1` was tested, and the “activity change, negative = inhibition” value was 3.71% [at 19 µM] (inactive).
With `Cc1cc(C)n2ncc(C(=O)Nc3ccc(S(C)(=O)=O)cc3)c2n1` the “activity change, negative = inhibition” value was -0.537% (inactive).
For `Cc1cc(C)n2ncc(C(=O)Nc3ccc(C)c(C)c3)c2n1`, the Potency was 4.11 µM (active).
With `Cc1cc(C)n2ncc(C(=O)N3CCCC3)c2n1` the “activity change, negative = inhibition” value was 2.17% (inactive).
In the case of `Cc1ccc(NC(=O)c2cnn3c(C)cc(C)nc23)cc1`, the Potency is reported as 3.26 µM (active).
With `Cc1cccc(NC(=O)c2cnn3c(C)cc(C)nc23)c1` the Potency was 8.19 µM (active).
`CC(=O)Nc1ccccc1NC(=O)c1cnn2c(C)cc(C)nc12` was tested, and the “activity change, negative = inhibition” value was 1.4% (inactive).
With `CNC(=O)c1cnn2c(C)cc(C)nc12` the “activity change, negative = inhibition” value was 1.47% (inactive).
With `C#Cc1ccc(NC(=O)c2cnn3c(C)cc(C)nc23)cc1` the Potency was 0.41 µM (active).
With `CC(=O)Nc1ccc(NC(=O)c2cnn3c(C)cc(C)nc23)cc1` the “activity change, negative = inhibition” value was 1.44% (inactive).
For `CCc1ccc(NC(=O)c2cnn3c(C)cc(C)nc23)cc1`, the Potency was 2.91 µM (active).
For `Cc1cc(C)n2ncc(C(=O)NC3CCC(C(C)(C)C)CC3)c2n1` (stereo not drawn), the Potency was 11.6 µM (active) and 2.06 µM (active).
`O=C(Nc1ccccc1Sc1ccccc1)c1cnn2c1NC(=C1CC1)C=C2C(F)F` was tested, and the Potency was 4.61 µM (active).
With `Cc1cc(C)n2ncc(C(=O)Nc3ccncc3)c2n1` the “activity change, negative = inhibition” value was -0.601% (inactive).
In the case of `Cc1cc(C)n2ncc(C(=O)Nc3ccc(Br)cc3)c2n1`, the Potency is reported as 2.06 µM (active).
With `COc1ccc(NC(=O)c2cnn3c(C)cc(C)nc23)cc1OC` the “activity change, negative = inhibition” value was 25.1% (inactive).
`Cc1cc(C)n2ncc(C(=O)NC(C)C)c2n1` was tested, and the “activity change, negative = inhibition” value was 22.5% (inactive).
In the case of `Cc1cc(C)n2ncc(C(=O)Nc3ccc(C(F)(F)F)cc3)c2n1`, the Potency is reported as 1.46 µM (active).
In the case of `Cc1cc(C)n2ncc(C(=O)Nc3ccc4c(c3)CCC4)c2n1`, the Potency is reported as 2.91 µM (active).
`Cc1cc(C)n2ncc(C(=O)Nc3ccc4c(c3)OCO4)c2n1` was tested, and the Potency was 13 µM (active).
